PKM2 activator: activators of human pyruvate kinase M2; Potency, µM (series often up to 57.5 µM), usual class: activators; P14618; AID 1631; 0.34% of 260,000 active; purified PKM2, Kinase-Glo ATP luminescence, activation; response scale: 0% is enzyme alone, no compound; further: nearly all actives have a fitted effect of over 55% in size
Target sequence (P14618 whole entry, looked up): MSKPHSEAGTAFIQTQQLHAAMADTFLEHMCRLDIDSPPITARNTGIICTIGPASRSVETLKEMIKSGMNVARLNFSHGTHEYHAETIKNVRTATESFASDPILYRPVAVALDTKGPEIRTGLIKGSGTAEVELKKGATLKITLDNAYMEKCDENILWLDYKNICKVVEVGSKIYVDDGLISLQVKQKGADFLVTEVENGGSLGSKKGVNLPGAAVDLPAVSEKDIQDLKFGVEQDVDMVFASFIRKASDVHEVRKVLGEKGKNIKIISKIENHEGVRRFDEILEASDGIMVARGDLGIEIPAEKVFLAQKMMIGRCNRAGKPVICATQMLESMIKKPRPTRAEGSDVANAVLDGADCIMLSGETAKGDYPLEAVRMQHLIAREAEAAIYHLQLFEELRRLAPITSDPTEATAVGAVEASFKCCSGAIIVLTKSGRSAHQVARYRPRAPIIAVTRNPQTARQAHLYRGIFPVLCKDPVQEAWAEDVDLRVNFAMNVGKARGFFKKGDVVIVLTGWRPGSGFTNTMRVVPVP
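ATP formation by purified human PK-M2, quantified via coupled luciferase luminescence after 1 h at room temperature with 0.1 mM ADP and 0.5 mM PEP final.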
TCR act: activates T cell receptor signaling; primary human leukocytes, anti-CD3, IL-2 HTRF, 48 h; Potency, µM (doses to about 9.22 µM), actives largely listed as activators; 330,000 tested, under 10 active
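IL-2 release read by HTRF sandwich (Eu cryptate donor, d2 acceptor, 665 nm emission) after 48 hr exposure of primary human leukocytes to compound together with anti-CD3 beads in the absence of co-stimulatory signals.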
TSHR antag: human thyrotropin receptor antagonism; P16473; activity change, negative = inhibition, % at 11.5 µM; 0.2% of 330,000 active; TSHR-expressing cells, TSH-stimulated cAMP HTRF, 2 h; stronger effect = lower value;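 active means activity change below a set negative limit, meaning inhibition stronger than a set level, cut at about -70% in these data; inconclusive means activity change between two set negative limits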
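Freshly harvested TSHR cells receive pin-tooled compound, then EC80 TSH at 4nM final. After 2 hours at 37 deg C, antibody in lysis buffer and cAMP-d2 are added; 30 minutes at ambient temperature precede the HTRF read.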
uPA generation: blocks generation of uPA at the cell surface; cell surface uPA generation assay, qHTS; Potency, µM (series often up to 38.3 µM), usual class: inhibitors; 0.31% of 330,000 active; AID 540303; active means well fitted inhibition curve with a large enough effect; inconclusive means small, poorly fitted or top-dose-only effect; inactive means no such curve, though single readings can be large or run the other way; tested in mouse RAW 264.7 cells; further: nearly all actives have a fitted effect of over 55% in size
Of the large screens only hits and unclear results are named; the others gave an inactive call. Only some compounds are listed: those with a hit (about 0.75% of all), similar ones and a draw of the others. Unless noted, the call rests on the fitted dose curve; in most records, active means well fitted curve in the direction sought with a large enough effect; inconclusive means small, poorly fitted or top-dose-only effect, or another doubt; inactive means no such curve, though single readings can be large; an effect the other way counts as inactive or inconclusive.

Cc1cccc(NC(=O)c2ccccc2NC(=O)C2CCCCC2)c1C	PKM2 activator 28.2µM
Cc1nc(NC(=O)C(Cl)Cl)sc1C(=O)N(C)C	none
O=C1C=CC[C@H](/C=C/C[C@@H](O)C[C@H](O)CCc2ccccc2)O1	uPA generation 10µM (no result: PKM2 activator, TSHR antag)
COc1ccc(C(=O)/C(C#N)=N/Nc2ccccc2[N+](=O)[O-])cc1	none
C=CCN1c2ccccc2[C@]23C[C@@H](C(=O)OC)N(S(=O)(=O)c4ccc(Br)cc4)C2=NC(C(=O)OC)=C(C(=O)OC)[C@H]13	none (no result: TCR act, TSHR antag, uPA generation)
O=C(OCCc1cc2ccccc2c(=O)o1)c1ccccc1C(F)(F)F	TSHR antag -71.2 (no result: PKM2 activator)
N#C/C(=C\c1ccc(N2CCOCC2)o1)c1ccccc1	PKM2 activator inconclusive, TSHR antag -82
O=C1c2ccccc2S(=O)(=O)c2cc(N3CCN(c4ccccc4)CC3)ccc21	none (no result: PKM2 activator, TSHR antag)
Cn1c(SCC(=O)NC2CCCCC2)nnc1-c1ccncc1	none (no result: PKM2 activator)
CCN(CC(=O)NCc1ccc(F)cc1)C(=O)/C=C/c1ccco1	PKM2 activator 13µM
COc1ccc2nc(SCC(=O)Nc3cc(C)on3)c(C#N)cc2c1	none (no result: PKM2 activator)
CC(C)c1ccc(CN2CCN(C(=O)CCl)CC2)cc1	uPA generation 3.5µM
COc1ccc(S(=O)(=O)N2CCCCC2)cc1NC(=O)c1cnc(C)cn1	none (no result: PKM2 activator)
COc1ccc(-c2cc(=O)c3c(O)c(OC)c(O)cc3o2)cc1	uPA generation 10µM
CC(=O)C1=C(C)NC(SCc2cccc([N+](=O)[O-])c2)=C(C#N)C1c1ccco1 (stereo not drawn)	PKM2 activator 7.94µM
Cc1ccc(NC(=O)CC(NCC2CCCO2)C(=O)O)cc1C (stereo not drawn)	none (no result: TCR act)
Cc1sc(NC(=O)c2cccc(N3C(=O)CCC3=O)c2)nc1-c1ccccc1	none (no result: PKM2 activator)
N#Cc1ccc(NCCc2ccccn2)c([N+](=O)[O-])c1	PKM2 activator 14.1µM
CSc1ccc(S(=O)(=O)N2CCN(Cc3ccc4c(c3)OCO4)CC2)cc1	PKM2 activator 7.94µM
O=C1CCc2cc(S(=O)(=O)N3CCN(c4ccccc4F)CC3)ccc2N1	none
N#C/C(=C/c1ccc(N2CCOCC2)o1)c1ccc(Br)cc1	PKM2 activator 14µM
Nc1ccc2c(c1)C(=O)C(=O)c1ccccc1-2	TSHR antag -78.9
N/C(=N\OC(=O)c1ccccc1)C(Cc1ccccc1)C(=O)NOC(=O)c1ccccc1 (stereo not drawn)	none (no result: PKM2 activator, TSHR antag)
O=C(Nc1cccc(NC(=O)c2cc([N+](=O)[O-])ccc2Cl)n1)c1cc([N+](=O)[O-])ccc1Cl	uPA generation 8.9µM (no result: PKM2 activator, TSHR antag)
NS(=O)(=O)c1ccc(CCNC(=O)c2cnc(Cl)c(Cl)c2)cc1	none
CC1CCC(NC(=O)CCNC(=O)c2ccccc2)CC1 (stereo not drawn)	none
CSc1nc2ccccc2cc1/C=C(\C#N)c1cccc(Cl)c1	none
CC(=O)C1=C(C)NC(=O)NC1c1ccc(Cl)cc1 (stereo not drawn)	none
CC(C)OCCCn1c(=O)c2ccccc2n2c(CCC(=O)N3CCN(c4ccccn4)CC3)nnc12	none (no result: PKM2 activator)
Nc1nc2ccc(O)cc2s1	none
O=C(Cc1ccc2c(c1)OCCO2)N1CCN(S(=O)(=O)c2cccs2)CC1	none
CC(C)C(c1nnnn1C(C)(C)C)N1CCC(Cc2ccccc2)CC1 (stereo not drawn)	none
Cc1ccc(CN=C(Nc2ccccc2)NC2CCCCC2)cc1	none
O=C(Nc1cccc(Cl)c1)Nc1nnc(-c2ccncc2)s1	TSHR antag -73.3
O=C(COc1ccccc1[N+](=O)[O-])Nc1cccc(Cl)c1N1CCOCC1	uPA generation 10µM
COc1cc(/C=C2\Oc3cc(O)ccc3C2=O)ccc1O	uPA generation 6.31µM
CC1CC(C)CN(C(=O)CSc2nnc(N)s2)C1 (stereo not drawn)	none
Nc1ccc(S(=O)(=O)c2ccc(N)nc2)cc1	none (no result: PKM2 activator, TSHR antag)
COc1cccc(NS(=O)(=O)c2cc3[nH]c(=O)c(=O)[nH]c3cc2C)c1	none (no result: PKM2 activator)
Cc1ccccc1Nc1c(-c2ccccn2)nc2c(C)cccn12	none
Cc1[nH]nc(SCC(=O)NCc2ccccc2)c1[N+](=O)[O-]	none
O=C(COC(=O)Cn1cnc2ccccc21)Nc1ccc2c(c1)C(=O)c1ccccc1C2=O	uPA generation 11.2µM
CCOC(=O)N1CCc2cc(OC)c(OC)c3c2c1cc1cc(OC)c(OC)cc13	none (no result: PKM2 activator, TSHR antag)
COc1ccc(N2CC(C(=O)N[C@H](C(=O)NC(C)c3ccccc3)C(C)C)CC2=O)cc1 (stereo partly drawn)	none (no result: PKM2 activator)
COc1ccc(S(=O)(=O)Nc2cc(SCC(=O)O)c(O)c3ccccc23)cc1	uPA generation 11.2µM (no result: PKM2 activator)
O=C(CCl)Nc1ccc(N=Nc2ccccc2)cc1	uPA generation 14.1µM
O=[N+]([O-])c1ccc(Sc2cccc[n+]2[O-])c2nonc12	TSHR antag -91.3, uPA generation inconclusive
NS(=O)(=O)c1ccc(NC(=O)CSc2ccccn2)cc1	PKM2 activator 28.2µM (no result: uPA generation)
Cc1cccc(-n2ncc3c(N4CCOCC4)ncnc32)c1	uPA generation 0.794µM
CCCSc1nc2c3c(sc2c(=O)[nH]1)CC(C)(CC)OC3 (stereo not drawn)	none
COc1cccc(NC(=O)CSC2=C(C#N)C(c3ccco3)C3=C(CCCC3=O)N2)c1 (stereo not drawn)	PKM2 activator 0.794µM
CC(C)(C)c1ccc(C(=O)c2c[nH]c(C(=O)O)c2)cc1	PKM2 activator 31.6µM
CN(C)c1cccc(C(=O)OCC(=O)NC2CCCC2)c1	none (no result: PKM2 activator)
CCOC(=O)C(C)/C(C)=N/NC(N)=S (stereo not drawn)	none
O=C(CNC(=O)c1ccco1)N=Nc1c(O)n(CCc2ccccc2)c2ccccc12	uPA generation 1.12µM
CCN(CC(=O)NCc1ccc(F)cc1)C(=O)/C=C/c1cccs1	none
CCN(CC)S(=O)(=O)c1ccc(N/N=C/c2ccc(O)cc2)nc1	none (no result: TCR act)
Nc1nc2ccccc2n1C(=O)c1ccccc1	uPA generation 2.8µM
Cc1cccc(-n2ncc3c(NC4CCCCC4)ncnc32)c1	uPA generation 11.2µM
CCOc1ccc(CNc2cccc(SC)c2)cc1	PKM2 activator 14.1µM
COc1ccc(-c2ccc3c(c2)S(=O)(=O)c2cccc(C(=O)N4CCN(C5CCCCC5)CC4)c2C3=O)cc1OC	uPA generation 3.2µM (no result: PKM2 activator)
CCc1nc2nc(C)c(NS(=O)(=O)c3ccc(C)c(C)c3)c(=O)n2[nH]1	none
CC(=O)Nc1sc(N/N=C/c2ccccc2F)nc1-c1ccc(C)cc1	PKM2 activator 10µM
O=C(Nc1cccc(Cl)c1)Nc1ccccc1C(=O)O	uPA generation 8.91µM
CCS(=O)(=O)c1ccc(O)c(NC(=O)c2ccc(S(=O)(=O)N3CCCCCC3)cc2)c1	none (no result: PKM2 activator)
CC1CN(S(=O)(=O)c2cccc(C(=O)NCc3ccccn3)c2)CC(C)O1 (stereo not drawn)	none (no result: PKM2 activator)
Cc1ccc(C(=O)CN2C(=O)NC3(CCCCCC3)C2=O)c(C)c1	none (no result: PKM2 activator)
CCOC(=O)c1ccc(-c2c(-c3ccccc3OC)sc3cc4c(cc23)OCO4)cc1F	uPA generation 5.6µM (no result: PKM2 activator)
O=C(O)CC(c1ccccc1)N1C(=O)c2ccccc2C1=O (stereo not drawn)	none (no result: PKM2 activator, TSHR antag)
C/C(=N\Nc1nc(-c2cc(C)ccc2C)cs1)c1cc2c(ccc3ccccc32)oc1=O	none
Cc1ccc(S(=O)(=O)N2CCN(S(=O)(=O)c3ccc4c(c3)OCCO4)CC2)cc1	PKM2 activator inconclusive
O=C(NCCc1ccccc1)c1cccnc1N1CCCCCC1	TSHR antag -80.4
C=CCOc1c(Cl)cc(CNc2ccc(N(C)C)cc2)cc1OC	TSHR antag -107.9 (no result: uPA generation)
CCCCC(=O)OCC(=O)c1[nH]c(C)c(C(C)=O)c1C	none

From PubChem BioAssay
